CCHF vOTU inh: CCHFV vOTU protease inhibitors, primary screen, biochemical, Pep-AMC substrate, fluorescence; Crimean-Congo hemorrhagic fever virus L polyprotein viral ovarian tumor (vOTU) protease …; inhibition, % at 11.5 µM; 370,000 compounds, 0.55% hits; AID 651958, 2012; in the data active = inhibition above about 30%
ugtP null kill: growth inhibition of ugtP-null S. aureus, primary screen, RN4220 ugtP deletion, OD600; 16 h; AID 1259309, 2017; growth inhibition, % (no concentration beside the values); 330,000 compounds, 0.54% hits; in the data active = growth inhibition above about 68%
Sa RN4220 lethal: growth inhibition of S. aureus RN4220, primary screen, OD600; 330,000 compounds, 0.33% hits; inhibition, % (test concentration not listed); 16 h; in the data active = inhibition above about 85%
MazF activator: activators of E. coli MazEF toxin-antitoxin RNase, primary screen, biochemical, fluorescence, uHTS; Endoribonuclease toxin MazF (Escherichia coli (strain K12)), P0AE70; FAM/BHQ RNA-DNA oligo cleavage fluorescence, 5 h; activation, % at 20 µM; 350,000 compounds, 0.32% hits; in the data active = activation above about 50%
Target sequence (P0AE70 whole entry, looked up): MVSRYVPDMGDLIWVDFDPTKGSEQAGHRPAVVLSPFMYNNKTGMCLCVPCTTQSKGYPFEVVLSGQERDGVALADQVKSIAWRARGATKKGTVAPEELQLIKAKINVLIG
Mtb bLac sens: beta-lactam sensitization of Mtb H37Rv, H37Rv; M. tuberculosis H37Rv growth with meropenem, percent inhibition; inhibition, % at 25 µM; 330,000 compounds, 0.27% hits; AID 434955, 2010; call rule not given here;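 note: growth measured after seven days incubation then overnight dye step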
SARS 3CLpro inh: SARS-CoV 3CLpro protease inhibitors, primary screen, biochemical, quenched FRET. Replicase polyprotein 1ab (Severe acute respiratory syndrome coronavirus), P0C6X7. recombinant SARS-CoV 3CLpro, quenched FRET peptide cleavage. inhibition, % at 6 µM. 290,000 compounds, 0.14% hits. AID 1706, 2009; in the data active = inhibition above about 12%
Each line names hits and unclear results; the compound was inactive in the other large screens. In the library only some 1.3% were active in any assay of this set; here they are far more common.

CC1(C)C2CCC1(C)C(OCC[N+](C)(C)CC(=O)OC1CCCCC1)C2 (configuration not stated)	ugtP null kill 100
CCCCn1c(O)c(/C=C2\C=Nc3ccccc32)c(=O)[nH]c1=O	MazF activator 254.7 (no result: ugtP null kill, Sa RN4220 lethal)
N#C/C(=C\c1cn(Cc2ccc(C#N)cc2)c2ccccc12)C(=O)NCc1cccs1	MazF activator 55.0
O=C(Nc1ccc(O)c(-c2nc3ccccc3s2)c1)c1cccs1	MazF activator 53
O=C1ON=C(c2ccccc2)/C1=C/c1ccc(-c2ccccc2[N+](=O)[O-])o1	SARS 3CLpro inh 15
O=C(CC=NOCc1c(Cl)cccc1Cl)c1cnc(-c2ccccc2)s1	none (no result: CCHF vOTU inh, MazF activator, Mtb bLac sens, SARS 3CLpro inh)
CCOC(=O)c1ccc(CC(=O)c2ccc(O)c(O)c2O)o1	none (no result: Mtb bLac sens)
COc1ccc2sc(-c3ccccc3OC)c(C#Cc3cncn3C)c2c1	none (no result: SARS 3CLpro inh)
CC1=C(C(=O)O)N2C(=O)[C@@H](NC(=O)[C@H](N)c3ccc(O)cc3)[C@H]2SC1	none (no result: ugtP null kill, Sa RN4220 lethal, Mtb bLac sens, SARS 3CLpro inh)
COc1cc2c(c(OC)c1OC)-c1c(cc3c(c1OC)OCO3)CC(C)[C@@](C)(O)C2 (some centres not stated)	none (no result: CCHF vOTU inh, MazF activator, Mtb bLac sens, SARS 3CLpro inh)
COC(=O)[C@]12C[C@H](CC(=O)NCC3CCCCC3)C(=O)N(CCC3=CCCCC3)C1=C[C@H](C(C)C)O[C@@H]2C1CC1	none (no result: ugtP null kill, Sa RN4220 lethal, MazF activator, Mtb bLac sens, SARS 3CLpro inh)
COc1ccc(CS(=O)(=O)/C(Cl)=C(/Cl)C(=O)Nc2ccc(OC)nc2)cc1	ugtP null kill 100 (no result: CCHF vOTU inh)
CC(=O)Nc1ccc(NC(=O)CC(C)=NNC(=O)c2cccc3ccccc23)cc1	none (no result: CCHF vOTU inh, MazF activator, Mtb bLac sens, SARS 3CLpro inh)
ClC(Cl)(c1nnnn1-c1ccccc1)c1nnnn1-c1ccccc1	ugtP null kill 99.9, Sa RN4220 lethal 100.1
CCCCC(=O)NC(=S)Nc1ccccc1N1CCCCC1	ugtP null kill 83.8
COc1ccc(-c2oc3c4c(cc(OC)c3c(=O)c2CC=C(C)C)OC(C)(C)C=C4)c(OC)c1	none (no result: CCHF vOTU inh, MazF activator, SARS 3CLpro inh)
COc1ccc(C(=O)NNc2ccccc2)cc1	none
COc1ccc(C(=O)Nc2ccc(C(C)=NNC(=O)c3ccccc3O)cc2)cc1OC	none (no result: CCHF vOTU inh, MazF activator, Mtb bLac sens, SARS 3CLpro inh)
CN(C)c1ccc(/C=C(/NC(=O)c2ccccc2)C(=O)NCCCn2ccnc2)cc1	MazF activator 73.6 (no result: CCHF vOTU inh)
Cc1ccccc1NC(=S)NC(=O)CCc1ccccc1	ugtP null kill 85.5
Cc1cc(C)c(S(=O)(=O)Nc2cc(SCC(=O)O)c(O)c3ccccc23)cc1C	none (no result: CCHF vOTU inh)
O=C(Cc1ccccc1)Nc1ccc(NC(=S)NC(=O)c2ccccc2)cc1	ugtP null kill 84
COc1cc(C=NO)cc(Br)c1OCc1cccc(Cl)c1	none (no result: CCHF vOTU inh, MazF activator, Mtb bLac sens, SARS 3CLpro inh)
Cn1c(O)c(/C=C2\C=Nc3ccccc32)c(=O)n(C)c1=O	MazF activator 141.1
CC(NC(=O)c1ccc(Cl)c(Cl)c1)c1ccc(-c2ccccc2)cc1 (configuration not stated)	none
CCC[C@@H]1C[C@@H](C(=O)N[C@H]([C@@H](C)O)[C@H]2O[C@H](SC)[C@H](O)[C@@H](O)C2O)N(C)C1 (some centres not stated)	none (no result: ugtP null kill, Sa RN4220 lethal)
O=C(NCC(c1ccco1)N1CCCC1)c1ccc(S(=O)(=O)Nc2ccc(F)cc2)cc1 (configuration not stated)	none (no result: SARS 3CLpro inh)
Cc1cc(COC(=O)C2N3C(=O)C(NC(=O)COc4ccccc4)C3SC2(C)C)on1 (configuration not stated)	ugtP null kill 100, Sa RN4220 lethal 100 (no result: CCHF vOTU inh, MazF activator, Mtb bLac sens, SARS 3CLpro inh)
C/C(C=NNC(=O)Cc1cccn1C)=C/c1ccco1	none (no result: CCHF vOTU inh, MazF activator, Mtb bLac sens, SARS 3CLpro inh)
O=C(CN1c2ccccc2Sc2ccccc21)NN=Cc1ccccc1	none (no result: CCHF vOTU inh, MazF activator, Mtb bLac sens, SARS 3CLpro inh)
O=C(c1ccc(Br)cc1)C(CN1CCOCC1)c1ccccc1 (configuration not stated)	ugtP null kill 100.2, Sa RN4220 lethal 92.8
CCN1C(=O)C2C(c3ccc(Cl)cc3)N3C(=O)CN(CC4CC4)C(=O)[C@@]3(Cc3ccccc3)C2C1=O (some centres not stated)	none (no result: CCHF vOTU inh, MazF activator, Mtb bLac sens, SARS 3CLpro inh)
Cc1occc1C(=O)NN=Cc1ccc2c(c1)OCO2	none (no result: CCHF vOTU inh, MazF activator, Mtb bLac sens, SARS 3CLpro inh)
COc1ccc2c(c1)C(c1cccs1)=NNC(c1ccncc1)=N2	MazF activator 241.5
COc1cc(CNc2ccc(O)cc2)cc(Br)c1OCc1ccccc1	CCHF vOTU inh 94
COc1ccc(NC(=O)/C(Cl)=C(/Cl)S(=O)Cc2ccccc2)cn1 (configuration not stated)	ugtP null kill 88
CCOC(=O)OC(C)OC(=O)C1N2C(=O)C(NC(=O)C(N)c3ccccc3)C2SC1(C)C (configuration not stated)	ugtP null kill 100, Sa RN4220 lethal 101 (no result: CCHF vOTU inh, MazF activator, Mtb bLac sens, SARS 3CLpro inh)
Cc1ccc(Cc2c(-c3cccc(Br)c3)nc3ccc(C)cn23)cc1	none (no result: ugtP null kill, Sa RN4220 lethal, MazF activator, Mtb bLac sens, SARS 3CLpro inh)
CCOC(=O)c1cn(-c2ccc([N+](=O)[O-])cc2)c2cc(Cl)c([N+](=O)[O-])cc2c1=O	none
Clc1ccc(OCCSc2ncccn2)c2ccccc12	ugtP null kill 95.7
O=c1[nH]c(O)c(/C=C2\C=Nc3ccc(OCc4ccccc4)cc32)c(=O)[nH]1	MazF activator 846.7 (no result: ugtP null kill, Sa RN4220 lethal)
O=C(Oc1ccc(C=NNc2nc(N3CCCCC3)nc(N3CCCCC3)n2)cc1)c1ccco1	none (no result: CCHF vOTU inh, MazF activator, Mtb bLac sens, SARS 3CLpro inh)
CCOc1ccc(-c2cc(C)[n+](CCO)c(-c3ccc(OCC)cc3)c2)cc1	none
CCOc1cc(C=NNC(=O)c2cccnc2)ccc1OC(=O)c1ccco1	none (no result: CCHF vOTU inh, MazF activator, Mtb bLac sens, SARS 3CLpro inh)
Cc1ccc2[nH]c3c(c2c1)CN(C(=O)CN1CCN(c2cccc(C)c2C)CC1)CC3	none
O=c1cc(-c2cccc(Cl)c2)oc2cccc(O)c12	none (no result: SARS 3CLpro inh)
CCc1ccc2nc(SCC(=O)N3CC(=O)Nc4ccccc43)c(C#N)cc2c1	MazF activator 83.2
Fc1cccc(C=NNC(=S)Nc2ccccc2Cl)c1	ugtP null kill 93.3 (no result: CCHF vOTU inh, MazF activator, Mtb bLac sens, SARS 3CLpro inh)
Fc1ccc(/C=N/NC2=Nc3cccc4cccc2c34)cc1	MazF activator 110.3 (no result: ugtP null kill, Sa RN4220 lethal)
O=C(CCN1C(=O)/C(=C/c2ccccc2)SC1=S)NNC(=O)c1ccncc1	MazF activator 135
CS(=O)(=O)c1ccc(CNC(=O)C2(C(F)(F)F)CC(=CCc3ccccc3)CCCO2)cc1 (configuration not stated)	none (no result: CCHF vOTU inh, MazF activator, Mtb bLac sens, SARS 3CLpro inh)
Cc1cc(C(=O)NN=Cc2sc(N3CCOCC3)nc2-c2ccccc2)c(C)o1	ugtP null kill 94.9, Sa RN4220 lethal 94.5 (no result: CCHF vOTU inh, MazF activator, Mtb bLac sens, SARS 3CLpro inh)
CCCn1c(-c2cccs2)nc2c1c(=O)[nH]c(=O)n2Cc1ccccc1	MazF activator 83.1
N#Cc1cc(C#N)c(SCC(=O)N2CC(=O)Nc3ccccc32)nc1N	none (no result: SARS 3CLpro inh)
CCN(CC)c1ccc(N2C(=O)CSC2=S)cc1	ugtP null kill 33
CCN(CC)c1ccc(C=NN2CC(=O)NC2=S)cc1	none (no result: CCHF vOTU inh, MazF activator, Mtb bLac sens, SARS 3CLpro inh)
COc1cc(OC)c(NC(=O)C(=O)CC(=O)c2ccc(C)cc2C)cc1Cl	Sa RN4220 lethal 84.6
O=C(NCCCn1ccnc1)/C(=C/c1ccc(Cl)cc1)NC(=O)c1ccccc1	none
Oc1ccccc1C1=Nc2ccccc2N=C(c2ccco2)C1	MazF activator 56
CCN1C(=O)C2C(c3ccc(-c4cccc(Cl)c4)c(OC)c3)N[C@@](C)(C(=O)OC)C2C1=O (some centres not stated)	none (no result: CCHF vOTU inh, MazF activator, Mtb bLac sens, SARS 3CLpro inh)

Screening results: PubChem, several laboratories
